Calls of active or inactive are those of the source. How the calls were made is not given here.
The molecules below were run on HIV-1 nucleocapsid protein NCp7 (binding to TG oligonucleotide) (assay: HIV Nucleocapsid (AID 346;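 further: potency is for inhibitors that block NC binding and lower polarization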)). Conditions: HIV-1 NC / fluorescein-TGTGTGTG probe, fluorescence polarization.
Method in brief: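 Reagents dispensed (10 nM TG4xF, 100 nM HIV-1 NC), plates spun, compounds pin-transferred, then incubated 1 hr at room temperature before FP imaging. Buffer: Hepes pH 7.5, 250mM NaCl, 1uM ZnCl2, 100 uM TCEP, 5 mM 2-mercaptoethanol.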
Potency means the concentration at half of the fitted maximal effect.

SMILES	Potency
COc1ccc(-c2nc3cnc(Oc4cccc(Cl)c4)nc3n(CCC#N)c2=O)cc1	> 20 µM (inactive)
O=C(Nc1ccccc1)N1CCC2(CC1)CCN(C(=O)c1cnccn1)CC2	> 20 µM (inactive)
CC(C)NC(=O)N1CC[C@@]2(CCCN(C(=O)c3cnccn3)C2)C1	> 20 µM (inactive)
O=C(c1cc(C(F)(F)F)cc(C(F)(F)F)c1)N1CCC2(CCCN(c3ccccn3)C2)CC1	> 20 µM (inactive)
COC(=O)N1CCC[C@@]2(CCN(c3ccncc3)C2)C1	> 20 µM (inactive)
CN(C)c1ccnc(-c2cccc(NS(C)(=O)=O)c2)n1	> 20 µM (inactive)
COc1ccccc1CN1CCCC2(CCN(C(=O)c3ccco3)CC2)C1	> 20 µM (inactive)
O=C(c1cnccn1)N1CCC2(CC1)CN(c1ccccc1)C2	> 20 µM (inactive)

Reference: PubChem BioAssay (NCATS)
